By AC50 is commonly meant the concentration at which the activity in the assay is half-maximal.

Inconclusive results are not listed. Where a structure was tested more than once in an assay, its records may differ in their call. Calls of active or inactive are those of the source. Rule for the calls, unless noted: active = hit-call score of the fitted dose curve at least 0.9, where 1 is the maximum; inactive = score below 0.9.

The source of these data is PubChem BioAssay (EPA / NIEHS).

Experiment [1] is described as follows: ATG_TCF_b_cat_CIS: Attagene CIS-FACTORIAL HepG2 Assay for human T-Cell-Factor with beta-catenin (TCF/b-cat) (AID 2282965). The settings on record: HepG2 TCF/beta-catenin cis-reporter transcription, actives raise or lower the signal. The essentials: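 Measured: reporter mRNA in HepG2 transiently transfected with cis-promoter reporter units, 24 h after chemical addition. Fitting was bidirectional, DMSO as negative control.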

A short description of experiment [2]: ATG_TAL_CIS: Attagene CIS-FACTORIAL HepG2 Assay for human TAL Basal Promoter (AID 2282966).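 Note: background control endpoint measuring basal TAL promoter reporter mRNA not a specific factor.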 The conditions noted are these: HepG2 Attagene cis-factorial TAL promoter reporter; actives raise or lower the signal. The essentials: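 Readout: reporter mRNA, fluorescence by CE. System: HepG2, transient multi-reporter transfection, endogenous TF activity. Exposure: 24 h. Analysis: bidirectional, DMSO-normalized; background control.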

Experiment [3] can be described thus: ATG_TGFb_CIS: Attagene CIS-FACTORIAL HepG2 Assay for human Transforming Growth Factor (TGF) (AID 2282967). The settings on record: HepG2 Attagene CIS TGFb reporter, mRNA transcription; actives raise or lower the signal. The essentials:
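Bidirectional fitting relative to DMSO gave the endpoint. Underlying data: reporter mRNA from HepG2 cells carrying transiently transfected cis-regulated reporter constructs, harvested 24 h after dosing and analyzed by RT-PCR and capillary electrophoresis.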

Experiment [4] can be described thus: ATG_VDRE_CIS: Attagene CIS-FACTORIAL HepG2 Assay for human Vitamin D Receptor Element (VDRE) (AID 2282968). The settings on record: HepG2 VDRE cis-reporter transcription, actives raise or lower the signal. In outline: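 Reporter mRNA induction, quantified by capillary electrophoresis of fluorescently labelled RT-PCR products, was read 24 h after dosing HepG2 cells carrying transiently transfected cis-regulated reporter units; gain or loss relative to DMSO.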

In experiment [5] the target is Nuclear receptor subfamily 1 group I member 3 (Homo sapiens) (UniProt Q14994). The experiment in a line: ATG_CAR_TRANS: Attagene TRANS-FACTORIAL HepG2 Assay for human Constitutive Androstane Receptor (CAR) (AID 2282969; active = hit-call score of the fitted dose curve at least 0.9, where 1 is the maximum;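 note: activators raise reporter mRNA above DMSO so AC50 marks induction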). The settings on record: HepG2 Attagene TRANS-FACTORIAL CAR reporter. In outline: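 Readout is reporter mRNA induction, quantified by fluorescent primer extension and capillary electrophoresis after RT-PCR. Cells were HepG2 transiently carrying chimeric NR-Gal4 constructs with GAL4-UAS reporters, treated for 24 h; activity scored upward from DMSO.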
Nuclear receptor subfamily 1 group I member 3 (Homo sapiens), sequence (Q14994 whole entry, looked up, the tested form may be a part): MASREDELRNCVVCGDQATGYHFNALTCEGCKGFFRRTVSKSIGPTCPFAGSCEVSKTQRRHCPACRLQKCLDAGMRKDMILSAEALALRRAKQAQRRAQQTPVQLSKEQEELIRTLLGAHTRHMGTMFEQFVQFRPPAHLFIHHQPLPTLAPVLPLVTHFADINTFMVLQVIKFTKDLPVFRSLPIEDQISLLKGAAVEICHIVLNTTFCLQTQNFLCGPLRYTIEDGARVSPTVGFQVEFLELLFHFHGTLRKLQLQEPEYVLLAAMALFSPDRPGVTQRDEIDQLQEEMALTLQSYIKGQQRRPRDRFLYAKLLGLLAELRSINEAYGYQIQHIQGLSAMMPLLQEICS

Experiment [6] has as its target Estrogen receptor (Homo sapiens) (UniProt P03372). Description: ATG_ERa_TRANS: Attagene TRANS-FACTORIAL HepG2 Assay for human Estrogen Receptor alpha (ERa) (AID 2282970; active = hit-call score of the fitted dose curve at least 0.9, where 1 is the maximum). The settings on record: HepG2 Attagene TRANS ERa GAL4 reporter, mRNA. In outline: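 Transactivation via ERa-Gal4 chimera in HepG2; 24 hour incubation; reporter mRNA detected by fluorescence RT-PCR and capillary electrophoresis.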

Experiment [7] can be described thus: ATG_M_19_TRANS: Attagene TRANS-FACTORIAL HepG2 Assay for M19 Transcription Factor (Internal Marker) (AID 2282974; active = hit-call score of the fitted dose curve at least 0.9, where 1 is the maximum). The settings on record: HepG2 Attagene TRANS-FACTORIAL M19 internal marker reporter. The essentials:
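24 h chemical exposure of transiently transfected HepG2 (MRTU library). RNA → oligo(dT) RT → PCR → 6-FAM labelling → HpaI cut → CE fluorescence. Positive-direction fit vs DMSO baseline; background internal-marker readout.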

Experiment [8] is described as follows: ATG_GAL4_TRANS: Attagene TRANS-FACTORIAL HepG2 Assay for GAL4 (Internal Marker) (AID 2282976; active = hit-call score of the fitted dose curve at least 0.9, where 1 is the maximum). The conditions noted are these: HepG2 Attagene TRANS GAL4 internal marker reporter. The essentials:
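Fluorescence from capillary electrophoresis of labelled RT-PCR products quantifies reporter mRNA induction after 24 h dosing of HepG2 cells carrying transfected GAL4-UAS reporter transcription units. Vehicle DMSO serves as baseline.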

The target of experiment [9] is X-box-binding protein 1 (Homo sapiens) (UniProt P17861). Description: ATG_Xbp1_CIS: Attagene CIS-FACTORIAL HepG2 Assay for human X-box Binding Protein 1 (XBP1) (AID 2282972). The conditions noted are these: HepG2 XBP1 cis-element reporter, Attagene multiplex; actives raise or lower the signal. In outline:
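HepG2, transient MRTU transfection (cis-promoter driven), 24 h compound exposure. Total RNA → oligo(dT) RT → PCR → 6-FAM labeling → HpaI cut → CE. Bidirectional fit vs DMSO.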

Experiment [10] deals with Steroid hormone receptor ERR1 (Homo sapiens) (UniProt P11474). Description: ATG_ERRa_TRANS: Attagene TRANS-FACTORIAL HepG2 Assay for human Estrogen-Related Receptor alpha (ERRa) (AID 2282971; active = hit-call score of the fitted dose curve at least 0.9, where 1 is the maximum). The conditions noted are these: HepG2 Attagene TRANS reporter, ERRa transactivation. The essentials:
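HepG2 cells were transiently transfected with multiple GAL4-UAS reporter units, then dosed with compound for 24 h. Total RNA was reverse-transcribed, reporter cDNA PCR-amplified and fluorescently labelled, and fragments resolved by capillary electrophoresis; induction was compared with DMSO.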

X-box-binding protein 1 (Homo sapiens), sequence (P17861 whole entry, looked up): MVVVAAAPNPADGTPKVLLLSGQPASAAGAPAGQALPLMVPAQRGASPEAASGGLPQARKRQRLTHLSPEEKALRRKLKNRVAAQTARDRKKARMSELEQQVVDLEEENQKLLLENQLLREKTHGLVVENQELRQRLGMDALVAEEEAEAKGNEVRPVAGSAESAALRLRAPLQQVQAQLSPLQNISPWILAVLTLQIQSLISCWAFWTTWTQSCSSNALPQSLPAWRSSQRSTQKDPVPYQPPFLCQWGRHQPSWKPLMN
Estrogen receptor (Homo sapiens), sequence (P03372 whole entry, looked up, the tested form may be a part): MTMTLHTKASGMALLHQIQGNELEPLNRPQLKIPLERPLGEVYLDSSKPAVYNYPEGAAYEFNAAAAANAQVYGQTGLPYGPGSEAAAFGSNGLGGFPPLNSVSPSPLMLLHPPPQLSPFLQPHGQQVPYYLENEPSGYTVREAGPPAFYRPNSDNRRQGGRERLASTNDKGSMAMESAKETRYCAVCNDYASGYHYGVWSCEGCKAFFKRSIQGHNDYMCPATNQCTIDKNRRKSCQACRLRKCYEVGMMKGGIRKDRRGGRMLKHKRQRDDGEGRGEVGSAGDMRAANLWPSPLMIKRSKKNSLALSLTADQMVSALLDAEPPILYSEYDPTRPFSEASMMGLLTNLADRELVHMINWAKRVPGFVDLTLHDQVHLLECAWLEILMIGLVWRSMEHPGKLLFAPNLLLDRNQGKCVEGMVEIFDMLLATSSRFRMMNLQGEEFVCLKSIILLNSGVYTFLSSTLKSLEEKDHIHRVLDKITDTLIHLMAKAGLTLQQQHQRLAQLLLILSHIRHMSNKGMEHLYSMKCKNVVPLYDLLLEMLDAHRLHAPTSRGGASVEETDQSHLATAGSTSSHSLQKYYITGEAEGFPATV
Steroid hormone receptor ERR1 (Homo sapiens), sequence (P11474 whole entry, looked up, the tested form may be a part): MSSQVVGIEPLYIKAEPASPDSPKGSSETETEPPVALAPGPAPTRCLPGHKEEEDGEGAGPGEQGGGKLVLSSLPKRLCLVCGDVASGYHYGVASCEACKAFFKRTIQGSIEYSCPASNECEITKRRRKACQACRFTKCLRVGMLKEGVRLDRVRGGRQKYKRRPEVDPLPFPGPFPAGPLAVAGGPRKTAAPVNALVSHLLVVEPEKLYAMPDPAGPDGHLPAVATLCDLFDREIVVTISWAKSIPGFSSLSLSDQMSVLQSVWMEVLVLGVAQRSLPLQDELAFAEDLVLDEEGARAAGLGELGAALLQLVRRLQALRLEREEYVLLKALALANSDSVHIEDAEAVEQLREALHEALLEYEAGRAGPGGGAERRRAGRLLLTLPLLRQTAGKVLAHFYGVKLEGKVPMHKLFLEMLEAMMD

For the compound `OCC(F)(F)C(F)(F)C(F)(F)C(F)(F)C(F)(F)C(F)(F)F`, the compound was classed as inactive in experiment [1], in [3], in [4], in experiment [5], in experiment [6] and in experiment [7]. Besides, in experiment [8], the result was inactive. Further, in experiment [2], the AC50 was 239 µM (active).

In the case of `CC(C)OC(=O)c1ccccc1C(=O)OC(C)C`, the result in [1], in experiment [2], in experiment [3], in experiment [5] and in experiment [8] was inactive. Moreover, the AC50 in experiment [4] was 14.2 µM (active); in [6], 11.2 µM (active).

For the compound `O=C(O)C(F)(F)C(F)(F)C(F)(F)C(F)(F)F`, the outcome in experiment [1], in experiment [2], in experiment [3], in experiment [4], in experiment [5] and in experiment [6] was inactive. Also, the outcome in [7] and in [8] was inactive.

With `O=C(O)C(F)(F)C(F)(F)C(F)(F)C(F)(F)C(F)(F)C(F)(F)C(F)(F)C(F)(F)C(F)(F)C(F)(F)C(F)(F)C(F)(F)C(F)(F)F`, the outcome in [1], in experiment [2], in experiment [3], in [4], in experiment [5] and in experiment [6] was inactive. In [8], the compound was called inactive.

`O=C(O)C(F)(F)C(F)(F)C(F)F`: the outcome in experiment [1], in experiment [2], in [3], in experiment [4], in experiment [5] and in experiment [6] was inactive. Besides, the outcome in experiment [7] and in [8] was inactive.

For the compound `OCCCC(F)(F)C(F)(F)C(F)(F)F`, the compound was called inactive in experiment [1], in experiment [2], in [3], in experiment [4], in [5] and in experiment [6]. The compound was called inactive in experiment [7] and in experiment [8].

As to `OCC(F)(F)C(F)(F)C(F)(F)C(F)F`, the result in experiment [1], in [2], in [3], in experiment [4], in experiment [6] and in experiment [9] was inactive. Further, the compound was classed as inactive in [7] and in [8].

Regarding `OCC(F)(F)C(F)(F)C(F)(F)F`, the outcome in [1], in experiment [2], in [3], in experiment [4], in experiment [5] and in experiment [9] was inactive. Moreover, the compound was called inactive in [7] and in [8].

For the compound `OC[C@@H](O)[C@@H](O)[C@H](O)[C@@H](O)CO`, the outcome in experiment [1], in [2], in experiment [3], in [4], in [10] and in experiment [9] was inactive. Besides, the result in experiment [7] and in [8] was inactive. In addition, the AC50 in experiment [6] was 26.2 µM (active).

As to `O=S(=O)(OCC(F)F)C(F)(F)F`, the call in experiment [1], in experiment [2], in [3], in [4], in [6] and in experiment [10] was inactive. Further, the compound was classed as inactive in experiment [9], in experiment [7] and in experiment [8].

For the compound `C=CC(F)(F)C(F)(F)C(F)(F)C(F)(F)C(F)(F)C(F)(F)C(F)(F)C(F)(F)F`, the call in experiment [1], in experiment [2], in experiment [3], in [4], in [6] and in [9] was inactive. For the same compound, the call in experiment [7] and in experiment [8] was inactive.

In the case of `CNC(=S)NC`, the result in experiment [1], in experiment [2], in experiment [3], in experiment [4], in experiment [5] and in [7] was inactive. Moreover, the AC50 in experiment [6] was 25.9 µM (active).

In the case of `FC(F)(F)C(F)(F)C(F)(F)C(F)(F)C(F)(F)C(F)(F)C(F)(F)I`, the call in [1], in experiment [2], in experiment [3], in experiment [4], in experiment [5] and in experiment [7] was inactive. Moreover, in experiment [6], the AC50 is 3.7 µM (active).

`CCCCC(CC)COP(=O)(O)OCC(CC)CCCC` (stereo unspecified): the AC50 in experiment [1] was 42.7 µM (active); in [4], 27.6 µM (active). Further, the compound was called inactive in [2], in [3], in [5], in [6] and in experiment [7].

Take `C=C(C)C(=O)OCC(F)(F)C(F)(F)C(F)(F)F`: the compound was called inactive in [1], in experiment [2], in [3], in experiment [4], in experiment [6] and in [7]. Besides, in experiment [8], the compound was classed as inactive. For the same compound, in experiment [6], the AC50 was 30.7 µM (active).

As for `CC(C)(C)C(=O)CC(=O)C(F)(F)C(F)(F)C(F)(F)F`, the compound was called inactive in experiment [1], in experiment [2], in experiment [3], in experiment [4], in experiment [5] and in [6]. Besides, in [7], the outcome was inactive.

Turning to `Nc1cc(Cl)c(N)c(Cl)c1`, the result in experiment [1], in [2], in [3], in experiment [4], in experiment [5] and in [6] was inactive. Further, the outcome in experiment [7] and in experiment [8] was inactive.

For the compound `N=C(N)C(F)(F)C(F)(F)C(F)(F)C(F)(F)C(F)(F)C(F)(F)C(F)(F)F`, the result in [1], in [2], in experiment [3], in experiment [4], in experiment [5] and in [7] was inactive. The AC50 in experiment [6] is 40.6 µM (active).

With `Cc1ccc(S(=O)(=O)NCl)cc1`, the compound was classed as inactive in experiment [1], in [2], in [3], in experiment [6] and in experiment [8].

`Oc1ccc(Nc2ccccc2)cc1`: the result in experiment [1], in experiment [2], in experiment [3], in experiment [5] and in experiment [8] was inactive. Further, the AC50 in [4] is 56.3 µM (active); in [6], 5.96 µM (active).

Regarding `C(=C(c1ccccc1)c1ccccc1)c1ccccc1`, the call in [1], in experiment [2], in experiment [4], in [5], in [7] and in experiment [8] was inactive. In addition, the AC50 in experiment [3] is 100 µM (active); in [6] it was 0.0329 µM (active).

As to `CCCCCCS`, the AC50 in experiment [1] is 68.8 µM (active). Also, the outcome in experiment [2], in experiment [3], in experiment [4], in [5], in experiment [6] and in experiment [8] was inactive.

Regarding `CCO[Si](CCC(F)(F)C(F)(F)C(F)(F)C(F)(F)C(F)(F)C(F)(F)F)(OCC)OCC`, the result in experiment [1], in experiment [2], in experiment [3], in experiment [4], in [6] and in experiment [10] was inactive. The compound was classed as inactive in [8].

Regarding `NC(=O)C(F)(F)C(F)(F)C(F)(F)C(F)(F)F`, the compound was classed as inactive in experiment [1], in [2], in [3], in experiment [4], in experiment [5] and in experiment [6]. Further, in [8], the compound was called inactive.

Turning to `CCCCNc1ccccc1`, the outcome in [1], in [2], in [3], in [4], in experiment [5] and in experiment [6] was inactive. The call in experiment [7] and in experiment [8] was inactive.

For `FC(F)(F)C(F)(F)C(F)(F)N(C(F)(F)C(F)(F)C(F)(F)F)C(F)(F)C(F)(F)C(F)(F)F`, the compound was classed as inactive in experiment [1], in experiment [2], in experiment [3], in experiment [4], in experiment [5] and in experiment [6]. In addition, the outcome in experiment [7] and in experiment [8] was inactive.

Turning to `O=C(O)C(F)(OC(F)(F)C(F)(OC(F)(F)C(F)(F)C(F)(F)F)C(F)(F)F)C(F)(F)F` (stereo unspecified), the call in [1], in experiment [2], in experiment [3], in [4], in [6] and in experiment [10] was inactive. In addition, the call in experiment [9], in [7] and in [8] was inactive. The AC50 in [6] is 18.4 µM (active).
